Test results published in ChEMBL document CHEMBL4513216, “Probing the Open Global Health Chemical Diversity Library for Multistage-Active Starting Points for Next-Generation Antimalarials” (ACS Infect Dis, 2020).
The campaign covered roughly 69,000 compounds. About 8,600 (12%) showed an effect of 50% or more. Many of the other results were omitted from the sample, so strong results are more common in it than they were.

Each compound was assayed on Plasmodium berghei (assay: Screen against P. berghei liver stage (PbLuc), transformed with Luciferase, at 10uM). Details: tested at 10 uM.
Format: functional, HepG2

SMILES	INHIBITION [%]
CCCN1CCCN(S(=O)(=O)c2cnc3onc(C)c3c2)CC1	56.7
Cc1nnc(NC(=O)NC2CCOc3ccccc32)s1 (stereo not drawn)	13.5
Cc1cnn(CC(=O)NCC2(O)CCCc3ccccc32)c1 (stereo not drawn)	80.5
CCOC(=O)N1CC(=O)N(Cc2ccc(OC)cc2)CC(O)C1 (stereo not drawn)	68.4
COc1ccc(CN(C)Cc2c(C)noc2C)c(Cl)c1OC	14.3
Cc1ccc(CN(C)C(=O)CN2CCCC2c2cnn(C)c2)cc1 (stereo not drawn)	-1.79
c1cc(CNCC2OCCc3cn(CC4CC4)nc32)cs1 (stereo not drawn)	20.9
Cc1cccc(CN2C[C@H]3CCC[C@@]3(COCc3csc(C)n3)C2)n1	-28.2
CC(CNC(=O)c1ccc(F)cc1Cl)N1CCCC1 (stereo not drawn)	35.6
O=C(c1ccc(Cl)o1)N1CCCC1c1nnc2n1CCCCC2 (stereo not drawn)	29.8
Cc1cccc2nc(C(=O)N3CCCC[C@]4(C)NC(=O)CC[C@H]34)cn12	22
CCNc1cc2c(nn1)CCN(C(=O)CCc1c(C)noc1C)C2	1.78
COCc1ccc(C(=O)N2CC[C@H](O)[C@@H](n3ccnc3)CC2)cc1	-6.3
Cc1cc(C)cc(CCC(=O)N2CCN(c3cc(C)nc(N)n3)CC2)c1	80.5
COc1cc(CNc2cnn(CCN3CCOCC3)c2)cc(OC)c1	1.74
CCOc1no[n+]([O-])c1-c1ccccc1	36.9
CCC(C(=O)NC1CCCCC1)n1cccc(OC)c1=O (stereo not drawn)	-1.83
COc1ccccc1OC1(C(=O)O)CCN(c2nccnc2C)CC1	8.47
CCc1noc(C(C)N2CCN(CCOCC(F)(F)F)CC2)n1 (stereo not drawn)	-5.545
Cc1nc(CNc2nc3c(s2)c(C)nn3C)cs1	40.8
O=C(c1coc(COc2cccc3cnccc23)n1)N1CCSCC1	74.9
Cc1c(C(=O)N(CCN(C)C)Cc2ccccn2)oc2ccccc12	63.7
O=C1N(Cc2cccc(F)c2F)CCCC1(O)CNCC1CCCCC1 (stereo not drawn)	69.1

SMILES	INHIBITION [%]
CCc1csc(C2CCCN(C(=O)c3cnc[nH]3)C2)n1 (stereo not drawn)	10
CCN(CC1COc2ccccc2O1)C(=O)CCn1cncn1 (stereo not drawn)	-4.4
CN1C(=O)CCC12CCCN(C(=O)c1ccncc1F)C2 (stereo not drawn)	-12.2
CCO[C@@H]1C[C@H]2CN(S(=O)(=O)c3cccs3)CCN2C1	57.1
OCCn1cc(CN2CCN(CCOc3ccc(F)cc3)CC2)cn1	39.5
CSCCC1c2nc[nH]c2CCN1Cc1ccccc1C#N (stereo not drawn)	40.9
COc1cc(C(=O)N(Cc2cnn(C)c2)C(C)C)ccc1C	14.1
O=C(c1ccc2c(c1)CCC2)N1CCN(c2ccc(Cl)cn2)CC1	11.1
CCOC1COC2(CCN(c3ncc(C)cn3)CC2)C1 (stereo not drawn)	10.6
C(=C\c1ccccc1)/CNCC1CCc2nncn2C1 (stereo not drawn)	17.1
OCC1(O)CCCN(Cc2nnc(-c3ccccc3)o2)CC1 (stereo not drawn)	21.2
c1cnc(Nc2ccc(C3CCCCN3)cn2)cn1 (stereo not drawn)	-15.1
NC(=O)N1CCC2(CCN(Cc3cccc(F)c3)CC2)CC1	-13.2
Cc1cc(C(=O)N2C[C@@H]3C(CN(C)CCCn4cccn4)[C@@H]3C2)c(C)o1 (stereo partly drawn)	52.6
COc1cc(C)c(C(C)NC(=O)NCCCn2cncn2)cc1OC (stereo not drawn)	-19.4
Cn1c(CN2CCN(CC3CCCO3)CC2)nc2ccccc21 (stereo not drawn)	27.6
CC(C)CC(=O)N1CC[C@H]2N(C)CC[C@@]2(C(=O)Nc2cccnc2)CC1	26.7
CN1CCN(C2CCN(CCOc3ccccc3)CC2)C1=O	40.2
CC1CN(Cc2cccc(CN)c2)CCO1 (stereo not drawn)	59.1
CCOCC1CN(S(=O)(=O)c2ccccc2)Cc2nccn2C1 (stereo not drawn)	34
CC(C)c1nn(C)c(N(C)C)c1CNCC(O)COc1ccccc1 (stereo not drawn)	-37.2
O=C(Nc1ccc(CCN2CCOCC2)cc1)C1CC1	6.35
Cc1ccc(C(=O)N2C[C@@H]3CCCO[C@@H]3[C@H](N3CCOCC3)C2)cn1	52.6

SMILES	INHIBITION [%]
O=C(c1ccsc1)N1CCO[C@@H]2CN(Cc3nccs3)C[C@@H]2C1	42.1
Cc1cc(S(=O)(=O)N2CCC(N3CCC(O)C3)CC2)c(Cl)cc1Cl (stereo not drawn)	71.1
CN(C)C(=O)C1OC2(CCN(c3ncc(F)cn3)CC2)c2ccccc21 (stereo not drawn)	49.3
CC(C(=O)Nc1nccs1)N(C)Cc1cccc(C#N)c1 (stereo not drawn)	22.6
Cc1cc2[nH]cc(C(=O)N3CCCCC3c3ccc(F)cc3)c(=O)n2n1 (stereo not drawn)	17.8
CN(Cc1cccc(C#N)c1)C(=O)C1CC(c2cccc(F)c2)=NO1 (stereo not drawn)	8.38
Cc1cnn(CC2CCCCN2C(=O)c2ccc(N(C)C)nc2)c1 (stereo not drawn)	-4.16
CSCCC(C)NC(=O)N1CCSC(C)(C)C1 (stereo not drawn)	14.9
O=C(c1ccoc1)N1CCC2(CC1)C(=O)N(CC1CC1)c1ccccc12	29.7
CNC(=O)Cn1cc(Nc2cccc(F)c2C#N)cn1	-0.514
Cn1c(CN2CCCC(Cn3cncn3)C2)nc2ccccc21 (stereo not drawn)	33.1
O=C(CCN1CCCC1)N1CC[C@@H](c2ccc3ccccc3c2)[C@H](O)C1	52.2
Cn1ccnc1-c1cn(CCCc2csc(N)n2)nn1	17.5
O=C(NCc1cccnc1N1CCCCC1)c1ccc2[nH]nnc2c1	17.5
CC(CN1CCC2(CC1)N=C(N(C)C)NC2=O)c1ccccc1 (stereo not drawn)	0.825
CCN(CCO)Cc1ccc(Br)c2cccnc12	7.07
Cc1n[nH]c2ncc(CNC3CCN(Cc4ccccn4)CC3)cc12	-20.6
CC(C)(C)c1ncc(C(=O)NCCNC(=O)c2ccco2)s1	-21.5
NC(=O)N1CCC(C(=O)NCc2nncn2-c2ccccc2)CC1	38.5
CCN(CC)c1ncc(Cl)c(C(=O)NC2CC2)n1	57.3
CS(=O)(=O)c1cccc(C(=O)NCCCN2CCc3ccccc3C2)c1	56.4
CCC1CCCCN1CCNC(=O)N1CCN(Cc2ccon2)CC1 (stereo not drawn)	50.8
CC(Nc1ccc(C(F)(F)F)cc1C#N)c1cccc(S(N)(=O)=O)c1 (stereo not drawn)	28.6

SMILES	INHIBITION [%]
Cc1cc(C(=O)NC2(c3cccc(F)c3)CCOCC2)no1	20.6
Cc1ccc(N2CCCC(Nc3nn4cc(C)nc4s3)C2)nn1 (stereo not drawn)	-17.7
O=C(CN1CC(c2nc(C3CC3)no2)C1)NCc1ccc(F)cc1	-50.7
COc1ncccc1C(=O)N1CCc2c(ncnc2N2CCOCC2)C1	-102
Cn1cc(C(=O)N2CCCC2c2noc(C3CC3)n2)c2ccccc21 (stereo not drawn)	19.2
CC(C)(O)CN1CCN(C(=O)c2cccn2Cc2cccnc2)CC1	34.6
CC(C)CC(=O)N[C@H](C)c1c(-c2ccc(Cl)cc2)noc1C(=O)O	7.5
O=C(NCC1(O)CCC1)c1c(O)cc(Cl)cc1Cl	31
CCc1cc(OC)c(OC)cc1C(=O)Nc1cccnc1	22.6
O=C(NCC1CC1)C1CN(Cc2cccs2)Cc2ccnn2C1 (stereo not drawn)	-19.1
N#Cc1ccc(CNCCc2cc(F)cc3c2OCOC3)cc1	28.8
Cc1ccc(C(NC(=O)Cc2nc3ncccn3n2)C2CC2)cc1 (stereo not drawn)	53.4
CC(O)(CNc1ccc(Cl)c(C#N)n1)c1ccsc1 (stereo not drawn)	-20.3
COc1ccc(C2=Nn3c(CCN)nnc3-c3ccccc3C2)cc1	21.7
CC(C)Cc1ccc(S(=O)(=O)Nc2ccc(=O)n(C)c2)cc1	88.5
CS(=O)(=O)N1Cc2ccccc2CC2(CCN(Cc3ccccn3)C2)C1 (stereo not drawn)	40
Cc1ccccc1C(=O)N1CCO[C@H]2[C@H](OCCN(C)C)CC[C@@H]21	-0.371
Cn1ncc2c1C(COCC1CC1)CN(Cc1ccoc1)C2 (stereo not drawn)	35.8
CC(C(=O)NC1CC1)N1CCN(Cc2ccn(C)c(=O)c2)CC1 (stereo not drawn)	7.42
O=S(=O)(N1CCCC1)N1CC[C@H](c2ccccc2)[C@H]2NCCCC[C@H]21	52
Cc1nc(C)n(C2CCCN(C(=O)c3ccc(O)nc3)C2)n1 (stereo not drawn)	16.1
c1ccc(Cn2cncn2)c(CNCC2CNc3ccnn3C2)c1 (stereo not drawn)	36.4
O=C(c1ccnn1COc1ccc(Cl)cc1)N1CCOCC1	50.8

SMILES	INHIBITION [%]
Cc1oc(C)c(C(=O)NCc2ccccc2CN(C)C)c1C	25.55
CCn1nc2c(cc1=O)CN(c1ncnc3sccc13)CC2	79.9
Cc1sc(C(=O)N(C)S(C)(=O)=O)cc1-c1ccc(F)cc1	13.3
CC(NCc1cn(CCC(N)=O)c2ccccc12)c1nncn1C (stereo not drawn)	32.7
Cc1noc(CCCC(=O)N2CCCC2c2ccsc2)n1 (stereo not drawn)	0.914
Cn1cnc2c1CCN(Cc1noc(-c3ccccc3)n1)C2	43.7
CCn1nc(C)c(NC(=O)c2nnn(Cc3ccccc3)c2OC)c1C	27.5
CSCC(C)(O)CNC(=O)c1cc(Cl)ccc1Cl (stereo not drawn)	-21.3
CC(C)S(=O)(=O)N1CCN(C(=O)c2cnn(C)c2Cl)CC1	19.845
Cc1ccc(CNc2cc(C(=O)N3CCOCC3)nc(C)n2)cc1	-3.72
CSCCN1C(=O)CC(C)(c2ccc(Br)cc2)C1=O (stereo not drawn)	42.1
COCCC(=O)N1CCC2(COCc3cnc(-c4cccnc4)nc32)C1 (stereo not drawn)	33.1
CC(C)N(C)Cc1nnc2n1CCCN(c1ncccn1)C2	29.5
COC(=O)C(C)NCc1ccc2[nH]c(C)c(C)c2c1 (stereo not drawn)	46.4
Cc1occc1C(=O)NCC(=O)N(C)CCCOc1ccccc1	61
O=C(CCc1nc(-c2ccccc2)no1)N[C@H]1COC[C@@H]1N1CCCC1	-12.1
Cc1cn[nH]c1C1COCCN1Cc1ccsc1 (stereo not drawn)	25.15
Cn1nc(C2CCN(C(=O)Cc3cccc(F)c3)CC2)c2cccnc21	46.6
Cc1ccc(Oc2ncccc2C(=O)N(C)CCCN(C)C)cc1	30.3
Cc1nc(CO[C@@H]2CN(Cc3ccsc3)[C@@H]3COC[C@@H]32)cs1	14.1
O=c1occ(CN2CCOCC2)c(O)c1CN1CCOCC1	3.19
